ChEMBL document CHEMBL3988442, “University of Dundee, Small-Polar-MMV Screening Library” (2021)
Out of some 48,000 compounds screened, about 13,000 (27%) showed an effect of 50% or more. The list shows a part of the results.

The compounds below were run on Wolbachia pipientis (assay: Anti-Wolbachia Cell-Based Screen). Details: 5 µM.
Format: functional
Set-up: scale not given: in the data most compounds retested in dose-response had high values

Point of comparison: `Cc1nnc2n1CCN(CC(O)CN1CCC(C)CC1)C2` (stereo not drawn), “Percent Effect” value -0.2217%. Against it:
- Cn1cc(C(=O)Nc2cccc(-c3ccc4c(c3)CCO4)n2)ccc1=O — higher, 14%
- CCC1CN(C(=O)c2ncccc2O)CCC(=O)N1Cc1ccccc1 (stereo not drawn) — lower, -8.07%
- O=C1c2ncccc2C(CCO)N1Cc1ccccc1 (stereo not drawn) — higher, 101.3%
- O=C(Cc1cccnc1)N1C[C@@H]2CC[C@H](C1)N(Cc1ccccc1)C2=O — lower, -0.7591%
- CNC(=O)CC1c2cccnc2C(=O)N1Cc1ccccc1 (stereo not drawn) — higher, 136.6%
- CNC(=O)CC1CC2(CCN(c3ncccn3)CC2)c2ccccc21.O=C(O)C(F)(F)F (stereo not drawn) — lower, -15.28%
- CCC1CN(C(=O)c2cccnc2O)CCC(=O)N1Cc1ccccc1 (stereo not drawn) — lower, -1.189%
- O=C(O)c1cccnc1N1CCN(Cc2ccc(F)cc2)C(CCO)C1 (stereo not drawn) — lower, -1.62%
- COC(=O)CC1CN(Cc2c(Cl)ccc3cccnc23)CCO1 (stereo not drawn) — lower, -2.588%
- COC(=O)CC1c2cccnc2C(=O)N1Cc1ccccc1 (stereo not drawn) — higher, 107.1%
- NC(=O)CC1c2cccnc2C(=O)N1Cc1ccccc1 (stereo not drawn) — higher, 97.87%
- CNC(=O)c1cccnc1N1CCN(Cc2ccccc2)C(CCO)C1 (stereo not drawn) — lower, -3.747%
- O=C(Cc1ccccn1)N1C[C@@H]2CC[C@H](C1)N(Cc1ccccc1)C2=O — lower, -26.39%
- O=C(Nc1ccccc1OC(F)F)C1=NN(c2ccccc2)C(=O)CN1 — higher, 6.158%
- CC(C)c1noc(CCC(=O)N2CCN(C)CC2c2ccccc2)n1 (stereo not drawn) — higher, 2.762%
- CN(C)CCn1ccc2ccc(NC(=O)c3ccncc3F)cc21 — lower, -14.36%
- Cc1nn(C)c(C)c1CC(C)NC(=O)NCc1ccoc1C (stereo not drawn) — lower, -1.757%
- COc1cc(OC)cc(C(=O)N(C)Cc2nnc3ccccn23)c1 — higher, 132.8%
- Cc1ccc(C)c(C(O)CN(C)Cc2nnc3ccccn23)c1 (stereo not drawn) — lower, -3.237%
- COc1ccc(CC(=O)N(C)Cc2nnc3ccccn23)cc1 — higher, 2.883%
- COc1ccc(C(=O)N(C)Cc2nnc3ccccn23)cc1 — higher, 104.5%
- CN(Cc1nnc2ccccn12)C(=O)CCNC(=O)C(C)(C)C — higher, 7.202%
- CCC(O)CN(C)Cc1nnc2ccccn12 (stereo not drawn) — lower, -1.119%
- CN(C(=O)c1ccc(C#N)cc1)C1CCN(c2ccccn2)CC1 — higher, 4.986%
- CN(C(=O)c1cc(Cl)c[nH]1)C1CCN(c2ccccn2)CC1 — lower, -4.084%
- CN(C(=O)c1ccc(Cl)cc1)C1CCN(c2ccccn2)CC1 — higher, 98.58%
- CN(C(=O)Nc1cccc(C#N)c1)C1CCN(c2ccccn2)CC1 — lower, -13.99%
- CN(C(=O)c1cccc(Cl)c1)C1CCN(c2ccccn2)CC1 — higher, 127.4%
- CC(NC(=O)NCCCN(C)S(C)(=O)=O)c1ccncc1 (stereo not drawn) — higher, 10.56%
- CC1c2cc(F)ccc2CCN1CCS(=O)(=O)C(C)C (stereo not drawn) — higher, 14%
- O=C(O)C(F)(F)F.O=S(=O)(C1CC1)N1CCn2cc(CNc3ccccn3)nc2C1 — lower, -1.604%
- Cc1noc(C)c1CN1CCc2ncc(CN3CCCC3)n2CC1.O=C(O)C(F)(F)F.O=C(O)C(F)(F)F — lower, -7.49%
- Cc1noc(C)c1CN1CCn2cc(CNc3ccccn3)nc2C1.O=C(O)C(F)(F)F.O=C(O)C(F)(F)F — higher, 109%
- Cc1noc(C)c1CN1CCn2c(COC(C)C)nnc2C1 — lower, -15.51%
- O=C(O)C(F)(F)F.O=C(O)C(F)(F)F.c1ccc(NCc2cn3c(n2)CN(Cc2cccs2)CC3)nc1 — higher, 4.417%
- Cc1noc(C)c1CN(Cc1ccccc1)C(C)CN1CCOCC1 (stereo not drawn) — lower, -1.266%
- Cc1noc(C)c1CN1CCn2cc(CN3CCCCC3)nc2C1.O=C(O)C(F)(F)F — higher, 100%
- Cc1noc(C)c1CN1CCn2cc(CN3CCOCC3)nc2C1 — higher, 95.37%
- Cc1ccc(C(=O)N2CCn3cc(CN4CCCCC4)nc3C2)o1.O=C(O)C(F)(F)F — higher, 18.27%
- Cc1noc(C)c1CN1CCn2cc(CN3CCCC3)nc2C1.O=C(O)C(F)(F)F.O=C(O)C(F)(F)F — higher, 117.4%
- CC(=O)NCC(=O)N1CCn2cc(CN3CCCCC3)nc2C1.O=C(O)C(F)(F)F — lower, -3.049%
- Cc1noc(C)c1CN1CCn2cc(CNC(=O)C3CCC3)nc2C1.O=C(O)C(F)(F)F — lower, -7.774%
- O=C(Cc1ccc(Br)cc1)N1CC(S(=O)(=O)C2CCCCC2)C1 — lower, -12.58%
- N#Cc1cccc(C(=O)Nc2ccc([C@@H](O)[C@H]3COCC(=O)N3)cc2)c1 — lower, -8.801%
- Cc1nnc([C@@H]2CC[C@@H]3[C@@H](CCN3S(=O)(=O)C3CC3)O2)o1 — higher, 10.23%
- CC1(C)CN(C(=O)c2ccccc2-n2cncn2)CC1(C)O (stereo not drawn) — lower, -36.51%
- COc1cccc2c1OCCCN(Cc1c[nH]nc1C(=O)O)C2 — higher, 0.6416%
- CCN(CC)Cc1cn2c(n1)CN(Cc1c(C)noc1C)CC2.O=C(O)C(F)(F)F.O=C(O)C(F)(F)F — higher, 104%
- CCN(CC)Cc1cnc2n1CCN(Cc1c(C)noc1C)CC2.O=C(O)C(F)(F)F.O=C(O)C(F)(F)F — lower, -10.46%
- Cc1ccc(CN2CCn3cc(CN(C)Cc4ccco4)nc3C2)o1.O=C(O)C(F)(F)F.O=C(O)C(F)(F)F — higher, 18.64%
- Cc1cc2ncc(CN(C)C)c(C3CCN(C)CC3)n2n1 — higher, 76.44%
- CC(=O)N1CCC(c2c(CN(C)C)cnc3cc(C)nn23)CC1 — higher, 74.12%
- Cc1cc(N(C)CCN(C)C2CCCC2)n2nc(C)cc2n1 — higher, 9.952%
- Cc1cc(N(C)CCN(C)C)n2nc(C)cc2n1 — lower, -8.762%
- CC(=O)N1CCC(c2cc3c(ncn3C)c(-c3cnn(C)c3)n2)CC1 — lower, -10.45%
- CCc1noc(C2CCN(C(=O)CCn3nc(C)cc3C)CC2)n1 — higher, 2.839%
- COc1cc(C(=O)N2Cc3cnc(C(C)(C)C)nc3C2)ccn1 — lower, -33.89%
- O=C(C1CCCC1)N1CCCC([C@@H]2C[C@H](C(F)F)n3ncnc3N2)C1 (stereo partly drawn) — higher, 108.9%
- O=C(C1CCCCC1)N1CCCC([C@@H]2C[C@H](C(F)F)n3ncnc3N2)C1 (stereo partly drawn) — higher, 100.7%
- O=C(NCCOc1ccc(F)cc1)C1CCCN(C(=O)C2CC2)C1 (stereo not drawn) — lower, -0.9975%
- O=C(C1CCCC1)N1CCC(C(O)c2ccc(F)cc2)CC1 (stereo not drawn) — lower, -1.378%
- Cc1cnn(CC2CN(Cc3csc(C(C)C)n3)CCO2)c1 (stereo not drawn) — higher, 144.1%
- CC(C)c1nc(CN2CCOC(Cn3cncn3)C2)cs1 (stereo not drawn) — higher, 78.62%
- CC(C)Cc1noc(CN2CCOC(Cn3cncn3)C2)n1 (stereo not drawn) — lower, -1.295%
- CC(C)c1nc(CN2CCOCC2)cs1 — higher, 0.6364%
- CC(=O)N(C)c1nc(CN2CCOC(Cn3cc(C)cn3)C2)cs1 (stereo not drawn) — lower, -3.323%
- CC(C)(C)c1nc(CN2CCCC(Cn3cncn3)C2)cs1 (stereo not drawn) — higher, 5.475%
- Cc1ccc(-c2nc(CN3CCOC(Cn4cncn4)C3)cs2)o1 (stereo not drawn) — higher, 11.16%
- c1csc(-c2nc(CN3CCOC(Cn4cncn4)C3)co2)c1 (stereo not drawn) — higher, 1.427%
- CC(C)(C)c1nc(CN2CCOC(Cn3cncn3)C2)cs1 (stereo not drawn) — higher, 103.7%
- CN(C(=O)COCc1ccccc1)C1CCN(CC2CCOC2)CC1 (stereo not drawn) — lower, -14.42%
- CCC(C)(N)c1nc(C(C)C)cc(=O)[nH]1.Cl (stereo not drawn) — lower, -2.59%
- CCc1nnc2n1CC(CNCc1ccncc1)CC2 (stereo not drawn) — lower, -8.895%
- Cc1nccn1-c1ccc(CNS(=O)(=O)N2CCCC(C)C2)cn1 (stereo not drawn) — lower, -3.486%
- O=C(NCc1ccc(-n2cncn2)nc1)c1cc(Cl)ccn1 — higher, 100.5%
- CCCc1nc(C(=O)NCc2cccnc2-n2cncn2)cs1 — lower, -5.546%
- CC(C)C(=O)NCc1ccc(-n2cncn2)nc1 — lower, -6.912%
- O=C(NCc1ccc(-n2cncn2)nc1)c1cnccn1 — higher, 91.78%
- CC(C(=O)NCc1ccc(-n2cncn2)nc1)S(C)(=O)=O (stereo not drawn) — lower, -11.84%
- O=C(NCc1ccc(-n2cncn2)nc1)c1ccoc1 — higher, 0.1706%
- O=C(NCc1cccnc1-n1cncn1)c1cc(Cl)ccn1 — higher, 106.2%
- CC(C(=O)NCc1ccc(-n2cncn2)nc1)n1ccnc1 (stereo not drawn) — lower, -4.71%
- CCC(C)C(=O)NCc1ccc(-n2cncn2)nc1 (stereo not drawn) — lower, -5.498%
- CCN(CC)c1ccc(C(=O)NCc2cccnc2-n2cncn2)cn1 — higher, 14.25%
- O=C(NCc1ccc(-n2cncn2)nc1)c1cc[nH]n1 — higher, 86.29%
- CC(C)COC(C)C(=O)NCc1ccc(-n2cncn2)nc1 (stereo not drawn) — lower, -8.308%
- COCCN(Cc1ccc(F)cc1Cl)C(=O)c1ccc(=O)[nH]n1 — lower, -1.923%
- CCc1nsc(N2CCN(CC(=O)Nc3c(C)n[nH]c3C)CC2)n1 — lower, -25.55%
- CCc1nc(CN2CCCN(C(=O)COCC3CC3)CC2)cs1 — lower, -1.235%
- CCN(CC(C)O)C(=O)Nc1cnn(CCOC)c1 (stereo not drawn) — lower, -12.18%
- NC(=O)NC(=O)CCN1CCCN(c2nccs2)CC1 — lower, -3.66%
- COCc1cc(N(C)Cc2cnccn2)nc(C(C)(C)C)n1 — higher, 4.515%
- CC(C)(CNCc1ccc(OCc2cscn2)cc1)C(N)=O.Cl — higher, 0.3922%
- COc1ccccc1Oc1ncccc1CNC(=O)C1(C)CCCNC1 (stereo not drawn) — higher, 21.66%
- COc1ccccc1-c1ccccc1CC1(C(=O)O)CCNCC1 — higher, 100.9%
- COc1ccc(F)cc1NC(=O)NCC1(CN2CCOCC2)CC1 — higher, 21.38%
- CCOC(=O)C1(Cc2cccc(OC)c2)CCN(Cc2ccon2)CC1 — higher, 2.808%
- COc1ccc(F)cc1NC(=O)NCC1(C)COC1 — higher, 5.652%
- COc1ccc(F)cc1-c1ccccc1CC1(C(=O)O)CCOCC1 — higher, 118.1%
- COc1ccccc1CCN[C@@H]1c2ccccc2C2(CCNCC2)[C@H]1O — lower, -1.43%
- COc1ccccc1CN(C)C(=O)CN1C(=O)OC[C@@H]1c1ccccc1 — lower, -5.71%
- CCOC(=O)C1(Cc2ccccc2-c2ccccc2OC)CCNCC1.Cl — higher, 172.1%
